40 compounds from PubChem BioAssay can be followed below.

Unmarked numbers belong to inactive results. How the calls were made is not given here.

The experiment deals with Pantothenate synthetase (Mycobacterium tuberculosis (strain ATCC 25618 / H37Rv)) (UniProt P9WIL5). Put plainly: Recombinant Mtb pantothenate synthetase (PanC) inhibitors, coupled enzyme, confirmatory (AID 375).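 Further: 0% = full reaction with vehicle and 100% = no enzyme background.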 The conditions noted are these: coupled enzyme assay; at 10 µM, stronger effect = higher value.
Pantothenate synthetase (Mycobacterium tuberculosis (strain ATCC 25618 / H37Rv)), sequence (P9WIL5 whole entry, looked up): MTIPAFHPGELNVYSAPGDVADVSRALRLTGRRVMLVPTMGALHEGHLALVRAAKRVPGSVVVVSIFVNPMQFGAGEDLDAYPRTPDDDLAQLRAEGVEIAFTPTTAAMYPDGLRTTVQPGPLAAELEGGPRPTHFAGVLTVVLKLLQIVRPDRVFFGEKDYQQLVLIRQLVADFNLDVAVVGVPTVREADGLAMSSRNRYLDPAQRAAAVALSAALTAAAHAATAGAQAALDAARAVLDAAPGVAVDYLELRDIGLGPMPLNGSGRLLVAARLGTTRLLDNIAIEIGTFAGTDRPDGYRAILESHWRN
For the compound `CCn1c(=N)n(CC(=O)C23CC4CC(CC(C4)C2)C3)c2ccccc21`, the inhibition (usually the relative decrease from the control value, in per cent) was 0%.
For the compound `CC(C(=O)N1CCCCC1)n1ncn2cccc2c1=O` (stereo not given), the inhibition was 0%.
As for `CCOC(=O)Cn1c2c(c(=N)c3ccccc31)CCC2`, the figure is 13%; as for `CN(CC(=O)Nc1cccnc1)S(=O)(=O)c1cc(Cl)ccc1Cl`, 0%.
For `Cc1cc(Cl)ccc1OCCCC(=O)N1CCOCC1` the value was 0%; for `Cc1nc2ccc(S(=O)(=O)NCC(=O)O)cc2s1`, 4%.
For `COc1ccccc1N1CCN(C(=O)CSc2nc(-c3ccccc3)cc(=O)[nH]2)CC1` the value was 1%; for `COc1ccc(NC(=O)CC2Oc3ccccc3NC2=O)cc1` (stereo not given), 0%; for `CCOc1cc2[nH]c(=O)n(CCCCC(=O)N3CCCCCC3)c(=O)c2cc1OCC`, 2%.
Regarding `CCOC(=O)C(NC(=O)CC)(Nc1ccc(S(=O)(=O)Nc2onc(C)c2C)cc1)C(F)(F)F` (stereo not given), the inhibition is 0%.
For `COc1ccc(N2CCN(CCCNC(=O)CC3Oc4ccc(C)cc4NC3=O)CC2)cc1` (stereo not given) the value was 0%; for `COc1ccc(S(=O)(=O)NC(C)C(=O)Nc2cccc(C(C)=O)c2)cc1` (stereo not given), 0%; for `Cc1cc(C)n(-c2nc(C)nc3sc4c(c23)CCC(C)C4)n1` (stereo not given), 0%.
For `CCCCc1c(O)nc(N2CCN(Cc3ccccc3)CC2)[nH]c1=O` the value was 7%; for `CC(=O)NCC(=O)OC(C)C(=O)Nc1ccc(C(C)=O)cc1` (stereo not given), 3%; for `CCOC(=O)N1CCN(Cc2cc(=O)oc3ccc4ccccc4c23)CC1`, 6%.
Take `CCCOC(=O)/C(C(N)=NCc1ccccc1)=C(\O)OCCC`: the inhibition was 0%.
As to `CC(C)C(C(=O)Nc1ccc2c(c1)OCCO2)N1C(=O)c2ccccc2C1=O` (stereo not given), the inhibition was 0%.
Turning to `Cc1nc(C)c(C(=O)Nc2ccc(Oc3ccccc3)cc2)o1`, the inhibition is 0%.
For `COc1ccc(C)cc1NC(=O)CNC(=O)Cn1ccc2ccccc2c1=O` the value was 5%.
For `CC1CN(C(=O)CSc2nnc(-c3ccncc3)n2-c2ccccc2)CC(C)O1` (stereo not given) the value was 1%; for `O=C(O)c1cc2nc(-c3ccc(F)cc3)cc(C(F)(F)F)n2n1`, 2%.
Take `CN(C1CCS(=O)(=O)C1)S(=O)C12CC3CC(CC(C3)C1)C2` (stereo not given): the inhibition was 3%.
For `COc1cc2c(cc1OC)CN(C(=O)COc1ccc(C#N)cc1)CC2` the value was 0%.
For `Cc1cccc(OCC(=O)N2CCC(N3CCCCCC3)CC2)c1` the value was 0%; for `CCOC(=O)c1cnn(-c2cc(C)c3cc(C)cc(C)c3n2)c1N`, 0%.
As for `Cc1noc(NS(=O)(=O)c2ccc(N3C(=O)c4ccccc4C3=O)cc2)c1C`, the figure is 3%.
As to `O=C(O)CCc1ccc(-c2ccc(F)cc2)n1CCC(=O)O`, the inhibition is 0%.
As for `Cc1c(NC(=O)c2noc3c2CCc2ccccc2-3)c(=O)n(-c2ccccc2)n1C`, the figure is 0%.
As for `COc1ccccc1CC1(C)NC(=O)N(CC(=O)Nc2cc(C)on2)C1=O` (stereo not given), the figure is 1%.
As for `COc1cccc(OC)c1C(=O)N1CCN(S(=O)(=O)c2ccc(C)cc2)CC1`, the inhibition was 1%.
As for `COCCn1nnnc1C(c1ccccc1OC)N1CCc2ccccc2C1` (stereo not given), the figure is 0%.
Consider `O=c1c(CN2CCN(Cc3ccccc3)CC2)coc2ccc(Cl)cc12`, for which the inhibition was 0%.
For `COc1cccc(N2CCN(c3c4c(nc5ncnn35)CCC4)CC2)c1` the value was 0%; for `CCSc1nncn1/N=C/c1ccc(OC)c(OC)c1`, 4%; for `O=C1CC(N2CCOCC2)C(=O)N1c1ccc2c(c1)OCO2` (stereo not given), 1%.
As for `COc1cccc(-c2csc(N3CCN(CC(=O)Nc4ccc5c(c4)OCO5)CC3)n2)c1`, the figure is 0%; as for `O=C(O)C(c1ccccc1)N1CCCC1` (stereo not given), 0%.
As for `Cc1nnc(NC2CCCCC2)[nH]c1=O`, the figure is 3%; as for `O=C(CSc1n[nH]c(-c2cccs2)n1)N1CCN(S(=O)(=O)c2ccccc2)CC1`, 0%.
